{"source": "the supplement of paper PMC10498489", "note": "Among all 2,300 compounds or so, about 330 (14%) showed activity. The list is a sample of the results. Unmarked numbers belong to inactive results.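 The calls were made as follows: active = median modified Z-score above 1.96; inactive = 1.96 or below.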", "data": [{"system": "HepG2 Srxn1-GFP reporter cells (+30 nM CDDO-Me)", "assay": "Srxn1-GFP intensity median modified Z-score relative to plate median; higher = stronger NRF2 / oxidative stress reporter activation, active = hit call of the paper", "settings": "10 µM; exposure time: 24h", "procedure,_shortened": "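The per-plate modified Z-score of GFP intensity, taken as a median across replicates, is what each value represents. Three replicate plates of HepG2 Srxn1-GFP BAC reporter cells were exposed for 24 h to an NRF2 activator at 30 nM combined with compound at 10 μM (≤0.1% DMSO). Cytoplasmic GFP per cell was read from confocal images, excluding any with under 100 cells, and scaling used 1.4826 × median absolute deviation.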", "values": [{"compound": "CC(C)c1nc(CN(C)C(=O)NC(C(=O)N[C@@H](Cc2ccccc2)C[C@H](O)[C@H](Cc2ccccc2)NC(=O)OCc2cncs2)C(C)C)cs1", "note": "(stereo not given in full) [euspeclibcmpd486]", "Srxn1-GFP intensity median modified Z-score": 0.333}, {"compound": "O=C(C=Cc1ccc(O)cc1)c1ccc(O)cc1O", "note": "[euspeclibcmpd1984]", "Srxn1-GFP intensity median modified Z-score": "13.1 (active)"}, {"compound": "CCCOc1ccc(C(=O)OCCN(CC)CC)cc1N", "note": "[euspeclibcmpd842]", "Srxn1-GFP intensity median modified Z-score": -0.601}, {"compound": "O=C(O)c1cc(O)c(=O)c2c(O)c(O)c(O)cc2c1", "note": "[euspeclibcmpd1713]", "Srxn1-GFP intensity median modified Z-score": -0.567}, {"compound": "CCN(CC)CCNC(=O)c1ccc(I)cc1", "Srxn1-GFP intensity median modified Z-score": 0.454}, {"compound": "COc1ccc(-c2coc3c4c(c(CC=C(C)C)c(O)c3c2=O)OC(C)(C)C=C4)cc1", "note": "[euspeclibcmpd2167]", "Srxn1-GFP intensity median modified Z-score": -0.398}, {"compound": "COC(=O)[C@H]1[C@H]2C[C@@H]3c4[nH]c5cc(OC)ccc5c4CCN3C[C@H]2C[C@@H](OC(=O)c2cc(OC)c(OC)c(OC)c2)[C@@H]1OC", "note": "[euspeclibcmpd2385]", "Srxn1-GFP intensity median modified Z-score": "6.53 (active)"}, {"compound": "Cc1ccc(Cl)c2cccnc12", "Srxn1-GFP intensity median modified Z-score": 1.45}, {"compound": "O=C(O)CN1C(=O)c2cccc3cccc(c23)C1=O", "note": "[euspeclibcmpd433]", "Srxn1-GFP intensity median modified Z-score": "2.2 (active)"}, {"compound": "CCOc1ccc(C(=O)c2cc(O)c(OC)c(OC)c2O)cc1", "note": "[euspeclibcmpd2089]", "Srxn1-GFP intensity median modified Z-score": -0.551}, {"compound": "COc1ccc(/C=C/C(=O)c2ccc(O)cc2O)cc1", "note": "[euspeclibcmpd1445]", "Srxn1-GFP intensity median modified Z-score": 1.77}, {"compound": "CN(C)CCOc1ccc(/C(=C(/CCCl)c2ccccc2)c2ccccc2)cc1", "note": "[euspeclibcmpd946]", "Srxn1-GFP intensity median modified Z-score": "93.7 (active)"}, {"compound": "CCCCOc1cc(C(=O)NCCN(CC)CC)c2ccccc2n1", "note": "[euspeclibcmpd89]", "Srxn1-GFP intensity median modified Z-score": 0.582}, {"compound": "NC(=O)Nc1[nH]c(=O)[nH]c1O", "note": "[euspeclibcmpd347]", "Srxn1-GFP intensity median modified Z-score": -0.31}, {"compound": "NC(=O)NC(CCC(=O)O)C(=O)O", "note": "(stereo not given) [euspeclibcmpd1209]", "Srxn1-GFP intensity median modified Z-score": 0.184}, {"compound": "CCCCCCCCCCCCCCCC[N+](C)(C)C", "note": "[euspeclibcmpd1124]", "Srxn1-GFP intensity median modified Z-score": "7.69 (active)"}, {"compound": "C=C1CC[C@H](O)C/C1=C/C=C1\\CCCC2(C)C1CCC2C(C)CCCC(C)C", "note": "(stereo not given in full) [euspeclibcmpd353]", "Srxn1-GFP intensity median modified Z-score": "2.95 (active)"}, {"compound": "OC[C@H]1O[C@@H](O[C@@H]2[C@@H](CO)O[C@](O)(CO)[C@H]2O)[C@H](O)[C@@H](O)[C@H]1O", "note": "[euspeclibcmpd170]", "Srxn1-GFP intensity median modified Z-score": 0.208}, {"compound": "CC1(O)CCOC(=O)C1", "note": "(stereo not drawn) [euspeclibcmpd1666]", "Srxn1-GFP intensity median modified Z-score": -0.384}, {"compound": "CC(=O)NC1C(O)OC(CO)C(O)C1O", "note": "(stereo not given) [euspeclibcmpd1995]", "Srxn1-GFP intensity median modified Z-score": -0.204}, {"compound": "CNC[C@@H](O)c1ccc(O)c(O)c1", "note": "[euspeclibcmpd110]", "Srxn1-GFP intensity median modified Z-score": -0.782}, {"compound": "CC(=O)OCC(=O)[C@@]1(O)CCC2C3CC=C4CC(=O)C=CC4(C)C3[C@@H](O)C[C@@]21C", "note": "(stereo not given in full) [euspeclibcmpd242]", "Srxn1-GFP intensity median modified Z-score": -0.458}, {"compound": "Cc1cc(=O)c(C(=O)NC(C(=O)NC2C(=O)N3C(C(=O)O)=C(CSc4nnnn4C)CSC23)c2ccc(O)cc2)c[nH]1", "note": "(stereo not given) [euspeclibcmpd2006]", "Srxn1-GFP intensity median modified Z-score": -0.441}, {"compound": "Cc1cc(C)[nH]c(=NS(=O)(=O)c2ccc(N)cc2)n1", "note": "[euspeclibcmpd276]", "Srxn1-GFP intensity median modified Z-score": -0.664}, {"compound": "NCCCC(N)CC(=O)NCC1NC(=O)C(CO)NC(=O)C(N)CNC(=O)C(C2CCN=C(N)N2)NC(=O)C(C=NC(N)=O)NC1=O", "note": "(stereo not drawn) [euspeclibcmpd1312]", "Srxn1-GFP intensity median modified Z-score": 0}, {"compound": "CCCN1C(=O)/C(=C/c2ccc(-n3ccnc3)cc2)SC1=S", "Srxn1-GFP intensity median modified Z-score": "9.18 (active)"}, {"compound": "CC[C@H]1OC(=O)C[C@@H](O)[C@H](C)[C@@H](O[C@@H]2O[C@H](C)[C@@H](O[C@H]3C[C@@](C)(O)[C@@H](O)[C@H](C)O3)[C@H](N(C)C)[C@H]2O)[C@@H](CC=O)CC(C)C(=O)/C=C/C(C)=C/C1CO[C@@H]1O[C@H](C)[C@@H](O)[C@@H](OC)[C@H]1OC", "note": "(stereo not given in full) [euspeclibcmpd742]", "Srxn1-GFP intensity median modified Z-score": -0.617}, {"compound": "CC(=O)CC(c1ccc([N+](=O)[O-])cc1)c1c(O)c2ccccc2oc1=O", "note": "(stereo not given) [euspeclibcmpd502]", "Srxn1-GFP intensity median modified Z-score": -0.425}, {"compound": "CC(C)(C)NC[C@@H](O)COc1nsnc1N1CCOCC1", "note": "[euspeclibcmpd295]", "Srxn1-GFP intensity median modified Z-score": -0.119}, {"compound": "CCC(C)C(=O)O[C@H]1C[C@H](O)C=C2C=C[C@H](C)[C@H](CC[C@@H](O)C[C@@H](O)CC(=O)O)C21", "note": "(stereo not given in full) [euspeclibcmpd2392]", "Srxn1-GFP intensity median modified Z-score": -0.0232}, {"compound": "CC(=O)CC(c1ccccc1)c1c(O)c2ccccc2oc1=O", "note": "(stereo not given) [euspeclibcmpd321]", "Srxn1-GFP intensity median modified Z-score": "5.96 (active)"}, {"compound": "CC(C)CC(NC(=O)C(C)N)C(=O)O", "note": "(stereo not given) [euspeclibcmpd2380]", "Srxn1-GFP intensity median modified Z-score": -0.0851}, {"compound": "O=C(C=Cc1ccc(O)c(O)c1)O[C@@H]1C[C@](O)(C(=O)O)C[C@@H](O)[C@H]1O", "note": "[euspeclibcmpd1682]", "Srxn1-GFP intensity median modified Z-score": 1.16}, {"compound": "C/C1=C/CC(C)(C)/C=C/C/C(C)=C/CC1", "note": "[euspeclibcmpd1338]", "Srxn1-GFP intensity median modified Z-score": 0.112}, {"compound": "CCCCOc1cc(C(=O)OCCN(CC)CC)ccc1N", "note": "[euspeclibcmpd809]", "Srxn1-GFP intensity median modified Z-score": "16.2 (active)"}, {"compound": "CCN(CC)CCOc1ccc(/C(=C(\\Cl)c2ccccc2)c2ccccc2)cc1", "note": "[euspeclibcmpd69]", "Srxn1-GFP intensity median modified Z-score": -1.55}, {"compound": "O=c1c(-c2cc(O)c(O)c(O)c2)coc2cc(O)c(O)c(O)c12", "note": "[euspeclibcmpd1958]", "Srxn1-GFP intensity median modified Z-score": -0.398}, {"compound": "CC(C)CCCC(C)C1CCC2C3CC[C@H]4C[C@H](O)CC[C@]4(C)C3CC[C@]12C", "note": "(stereo not given in full) [euspeclibcmpd2260]", "Srxn1-GFP intensity median modified Z-score": -0.325}, {"compound": "N=c1[nH]c(=O)c2c(CCc3ccc(C(=O)NC(CCC(=O)O)C(=O)O)cc3)c[nH]c2[nH]1", "note": "(stereo not given) [euspeclibcmpd2345]", "Srxn1-GFP intensity median modified Z-score": -0.108}, {"compound": "CN(C)CC/C=C1\\c2ccccc2Sc2ccc(Cl)cc21", "note": "[euspeclibcmpd538]", "Srxn1-GFP intensity median modified Z-score": -1.04}, {"compound": "N=c1[nH]c(C(CCC(=O)O)C(=O)N=C2C(=O)N3C(C(=O)O)=CCS[C@H]23)cs1", "note": "(stereo not given in full) [euspeclibcmpd717]", "Srxn1-GFP intensity median modified Z-score": -0.318}, {"compound": "OCCc1ccccc1", "note": "[euspeclibcmpd771]", "Srxn1-GFP intensity median modified Z-score": -0.962}, {"compound": "Cc1cc(-c2ccccc2)n[nH]c1=NCCN1CCOCC1", "note": "[euspeclibcmpd383]", "Srxn1-GFP intensity median modified Z-score": 1.08}, {"compound": "Cc1ccc(C(=O)c2ccc(CC(=O)O)n2C)cc1", "note": "[euspeclibcmpd2405]", "Srxn1-GFP intensity median modified Z-score": 0.508}, {"compound": "CCN(CC)CCOC(=O)C(c1ccccc1)C1CCCCC1", "note": "(stereo not drawn) [euspeclibcmpd1055]", "Srxn1-GFP intensity median modified Z-score": 0.0961}, {"compound": "O=c1[nH]c(=O)n([C@H]2C[C@H](O)C(CO)O2)cc1I", "note": "(stereo not given in full) [euspeclibcmpd2208]", "Srxn1-GFP intensity median modified Z-score": 0}, {"compound": "Oc1c(C2=CC[C@@H](c3ccc(Cl)cc3)CC2)c(O)c2ccccc2c1O", "note": "[euspeclibcmpd664]", "Srxn1-GFP intensity median modified Z-score": "37.9 (active)"}, {"compound": "O=C(OCc1ccccc1)c1ccccc1", "note": "[euspeclibcmpd510]", "Srxn1-GFP intensity median modified Z-score": 0.252}, {"compound": "O=c1cc(-c2ccccc2)oc2cccc(O)c12", "note": "[euspeclibcmpd2071]", "Srxn1-GFP intensity median modified Z-score": -0.0825}, {"compound": "CON=C(C(=O)NC1C(=O)N2C(C(=O)O)=C(CSC(=O)c3ccco3)CSC12)c1csc(=N)[nH]1", "note": "(stereo not given) [euspeclibcmpd692]", "Srxn1-GFP intensity median modified Z-score": -0.296}, {"compound": "COC(=O)C[C@H]1C(C)(C)C(=O)C2CC3=C4CC(=O)O[C@@H](c5ccoc5)[C@]4(C)CCC3[C@@]1(C)C2=O", "note": "(stereo partly drawn) [euspeclibcmpd2085]", "Srxn1-GFP intensity median modified Z-score": -0.00623}, {"compound": "CC(=O)O[C@H]1C[C@@H](OC(C)=O)C(C)(C)C2CC(=O)[C@]3(C)C(CC[C@@]4(C)[C@H](c5ccoc5)OC(=O)C5O[C@]543)[C@]21C", "note": "(stereo not given in full) [euspeclibcmpd1589]", "Srxn1-GFP intensity median modified Z-score": 0.448}, {"compound": "O=C(O)C=Cc1ccc(O)c(O)c1", "note": "[euspeclibcmpd1336]", "Srxn1-GFP intensity median modified Z-score": -0.408}, {"compound": "COc1cc(/C=C/C(=O)N2CC=CCC2=O)cc(OC)c1OC", "note": "[euspeclibcmpd1434]", "Srxn1-GFP intensity median modified Z-score": 1.01}, {"compound": "CC(=O)OCC(=O)[C@@]1(O)CCC2C3CC=C4CC(=O)CC[C@]4(C)C3[C@@H](O)C[C@@]21C", "note": "(stereo partly drawn) [euspeclibcmpd151]", "Srxn1-GFP intensity median modified Z-score": -0.58}, {"compound": "COc1ccc(-c2cc(C(F)F)nn2-c2ccc(S(N)(=O)=O)cc2)cc1F", "note": "[euspeclibcmpd724]", "Srxn1-GFP intensity median modified Z-score": 0.694}, {"compound": "Nc1ccc(S(=O)(=O)c2ccc(N)cc2)cc1", "note": "[euspeclibcmpd82]", "Srxn1-GFP intensity median modified Z-score": 0}, {"compound": "CC(C)c1c(O)ccc2c1CCC1C(C)(C)CCC[C@]21C", "note": "(stereo not given in full) [euspeclibcmpd1572]", "Srxn1-GFP intensity median modified Z-score": "8.09 (active)"}, {"compound": "S=C1SCN(Cc2ccccc2)CN1Cc1ccccc1", "note": "[euspeclibcmpd1200]", "Srxn1-GFP intensity median modified Z-score": "10 (active)"}, {"compound": "CC1CC[C@@]2(OC1)O[C@H]1CC3C4CC[C@@H]5C[C@@H](O)CC[C@]5(C)C4CC[C@]3(C)[C@H]1[C@@H]2C", "note": "(stereo not given in full) [euspeclibcmpd2070]", "Srxn1-GFP intensity median modified Z-score": -0.402}]}]}
